# Experimental data taken from PubChem BioAssay AID1508600 (Functional Genomics Laboratory (NCATS/FGL), 2020).
# Screen size: about 53,000 sequences; about 3,700 (7%) were called active. This is one part of a sample in which actives are shown more often than they occur. Unmarked numbers belong to inactive results.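 How the source made its calls: active means gene knockdowns whose robust z-score for IL-1 alpha signal is at least 2 or at most -2, so actives lie on both sides; inactive means the rest.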
# Assay: Components of the Cytosolic LPS Sensing Pathway: Gene Identification via Genome-wide siRNA Screen;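 further: robust z of the log signal after scaling to non-targeting control siRNA wells of the plate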
# Conditions: RAW264.7 macrophages, IL-1a HTRF, actives lie on both sides, screened at 100 nM (by protocol), cells primed 5 h with Pam3CSK4 first
# Method in brief: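 Supernatant IL-1a by HTRF from RAW264.7 cells primed with Pam3CSK4 (5 hours) and transfected with LipidA (24 hour) after 48h siRNA knockdown at 100 nM; cell viability checked with CellTiter-Glo.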
row,Sequence,z-score
1,CCAAUAACUUCGCUUAUAUTT against Ms4a2,-0.389
2,GCAUGAAUUUUGCACGGACTT against Rad18,1.04
3,GGCUUUUUAGGAAACUAUATT against Olfr361,2.12 (active)
4,GCCUGGAUUAUAGGAUCACTT against Tmem208,-1.45
5,GGAAGGUGCUAAAAAUAUATT against Pdhx,0.23
6,GGACAUAUUUCCAACAUGUTT against Mob3b,-1.34
7,GGGCCAAGAAAACCUACACTT against Cyp11b2,2.63 (active)
8,CCUGAAAGAUGCUCUCUAUTT against Inpp4b,4.27 (active)
9,GGAGUUUUUAUUCAAGGAATT against Slc35b3,-1.07
10,GGACAUCGGCUACAACACCTT against Fzd10,-2.08 (active)
11,CCAUUUCAGGCAUGAAGAATT against Tsga10,-1.13
12,GGAUUAUGCAAGUUACAUUTT against Nsf,-0.63
13,CGUGAGCACAAAAAUAUUGTT against Fchsd2,-0.251
14,GGAGCUUGACAUUCUGGAATT against Tmco4,0.766
15,GCUGCAUUACAAGCCCAACTT against Zfp414,-0.218
16,CGACAGUGAAUGCGCUAAGTT against Slc7a9,-0.218
17,GGCUGUGCUCCUUGUUAGUTT against Olfr1143,-0.083
18,GCAUCUCAGCUCUGAUUUATT against Fgfbp3,0.758
19,GGUUUGUAAAGGUUAUGACTT against Nell2,0.0203
20,GCAAUGGAACUAUUAUUCATT against Cd28,2.48 (active)
21,CAUUGUCAUUCUGCUGGCATT against Olfr1249,-0.0752
22,CGUGUAAACGCAAUUAAAATT against Zfp870,0.272

row,Sequence,z-score
1,GGAACAGCUGACCUACUUUTT against Ahi1,1.08
2,GGUGACUUGCUUUAGAAAATT against Tnfaip8l1,0.184
3,GGUCCAUAACUUGUGUGCUTT against 3300002I08Rik,-0.462
4,CGUUUCAGAGUGUUUGUGGTT against Lgalsl,-0.173
5,GGUGAACCUCAAUAAUAUCTT against Tmod4,0.274
6,GCUCCAGCUCUGCUUUAAGTT against 4931440P22Rik,1.28
7,GGAUAUGUUUGGUUAUUUCTT against Acbd4,-0.0997
8,GGACAAUCCGAACAUCAAATT against Sval1,-0.403
9,GGGAAAAGUGGUAAAUUAUTT against Shprh,0.194
10,GGGAAGCUGAUUAUACAUUTT against Serpinf1,3.22 (active)
11,GGUUUAGAAUGCAUAACAGTT against Dzank1,-0.217
12,GCCAAUAAUCCACAGGCAATT against Ryk,-0.577
13,CCAACAAAUUCUGGUGGGATT against Ccdc84,0.578
14,GGUGCUUAUACUUCUUUGUTT against Sgcz,-2.42 (active)
15,GCAUGAGUAUUCCAAGGAGTT against Arhgef7,-2.36 (active)
16,GGCUGGAUACUCAGUGCUATT against Abhd16b,6.41 (active)
17,CCCUUCUCUGAUUGUCUGATT against Lce3b,-0.452
18,GGAGAUGGCCACCUAUUUGTT against Csnk1g2,-0.325
19,GGUGAUGCUAAAUUCUGAUTT against Mpc2,-1.92
20,GCUGGUACAGCGUAUACCATT against Cep170b,-1.03
21,GGGACAAAACCUUGAUGGUTT against Vmn1r200,-0.254
22,GCCCUUUCGCCUAUGGUUUTT against Tedc1,0.931

row,Sequence,z-score
1,GGAUAAGAUAAUGUCUGUGTT against Olfr716,-1.73
2,CGGUAGCCAUAUUAAUAUCTT against Spink2,0.417
3,GGAAGUCAAGAAAGUGGCCTT against H1f0,-0.294
4,GCAUAAGCUACUGCUGACATT against Pcdha6,-0.782
5,GGUUUUCUAUGGAAGAGAUTT against Igdcc4,0.835
6,GGGCAAACUCUAUAAUCAGTT against BC023105,0.337
7,CGAGAUGUCCCAGAAUCAUTT against Wdr75,-2.26 (active)
8,GGAGCACAUCUUUUCUGCCTT against Mixl1,-1.22
9,GCUAAGGACACAAAAUCCATT against Slc38a10,0.129
10,GCACCUCGGUCAUUUAUAUTT against Mettl14,-2.51 (active)
11,CCCUCAUUGUAACCUUAACTT against Olfr792,-2.27 (active)
12,CCUGAUUAUUCUGAGAAAUTT against Adsl,1
13,GGGAUUUGCCAAAGAAUAGTT against AI597479,0.875
14,GCUUACAAGUUGCUACUGGTT against Dnajc8,0.425
15,CGAAAUUGAUUCUAUCUGCTT against Katnal1,-0.59
16,GGAUAAAGUUUAAGGAUGGTT against Vmn1r40,-0.43
17,GGAGAUAUUAUUGUUCAGATT against Cemip2,-0.337
18,GUCAAGAAUAUUAUGACCCTT against Vamp8,0.516
19,GCAAAGGAGGCUUCUAUUGTT against Olfr380,-0.803
20,GGAGCUGUGAGCAUUACUGTT against Cenpm,-1.89
21,GGUCUUCUACUCCUUCUCATT against Slc6a19,-2.09 (active)
22,GGAACCAACCAGGAGAAAUTT against Ms4a4d,-2.58 (active)

row,Sequence,z-score
1,GGUCAUCCUCAAGUCUCCUTT against Stmn3,-2.28 (active)
2,GGGAUACUCCAAGUUCCAUTT against Muc4,2.85 (active)
3,GGGUUUCCUUAUGAGAAAGTT against Mien1,-0.606
4,GGGCAAUGGGUGAUCUAAUTT against Phactr1,0.00934
5,CGACUUCAUAAGGUAUGCATT against Tnfrsf22,-0.793
6,CCAUUUGACAAGACUGCCATT against Ppp6r1,0.921
7,GGAUGAGAAUGGCACCAGUTT against Prima1,-1.4
8,CCGUUAGGUUUUUAUCCAATT against Ube2b,0.193
9,GGCACUGCCAUUAACAAAATT against Nrip1,0.0122
10,GGAUUUGUUCAAAUAACAGTT against Lsm14a,-0.664
11,GCACGUGGAUCCUAACAAGTT against Exd1,-1.84
12,CCGAAAUGUGUGUUUUAAATT against Vapb,1.57
13,GGGAAGUCUACAUAAAUCCTT against Gpr176,-0.544
14,CCAAGAUGGGUUCAUCUCUTT against Cabp5,2.39 (active)
15,CCGUGCACAACAUUGCCUATT against Qtrt1,-0.552
16,GGAGUACAUGGUACACGUUTT against Fut8,1.52
17,GGAGAAAGCUCGAAAAUGGTT against Prpf8,-1.61
18,GGGAGAAGUAAGUGUUAUCTT against Npy2r,3.86 (active)
19,CCAUAUGUGAUUUGUCUUGTT against Cacnb2,-0.706
20,GGUGCUGCUAGUGAACAAGTT against E2f4,5.64 (active)
21,GGUCAUGCAGGUUUUGAAUTT against Snd1,1.9
22,GGUUCAACGCAAAGUUCGCTT against Aldh4a1,0.347

row,Sequence,z-score
1,GGAGUUUACAGAAAUUAUCTT against Pecam1,0.214
2,GGCUCCAAAUCAAACUCUATT against Eif4e3,2.19 (active)
3,GGGAAGAAGAAAAAGAUGATT against Peak1,-0.506
4,GGGAAAAUAUCUCAUAUCATT against Colec10,-0.944
5,GGGCGGUUCAAAAGGUCAGTT against Cacnb1,2.27 (active)
6,GGGAGAGGACGACAUUUACTT against Otx2,0.645
7,CAUCGUGUGAAACUGGAGATT against Carmil3,0.608
8,GCUCUGCUGUGUUAUAUGGTT against C330011M18Rik,0.144
9,CCAUUUUUACCUACAUCCATT against Olfr452,2.43 (active)
10,CCUGGCAGACGUGGAACAATT against Ppp1r13l,-0.102
11,GGUAUUGACAGGGAUCUGATT against Limk1,1.19
12,GCUUUCAUAGAAUCUUGGCTT against Rnf24,0.709
13,GGUGUCAUGAUGGAGCUGATT against Crygc,0.862
14,CCAAUCGGUGAUCAAGAAATT against Tfap2e,-0.525
15,GGAAACGAUAGCCAAUAUUTT against Scp2d1,-1.08
16,GGUCCGAAAGGCAGCUAUATT against Fcer1g,-2.17 (active)
17,CGCAUUUCGAAUAAAGACATT against Mettl22,-0.546
18,GCGAAAUCUUUGUCACUAATT against Sertad4,-0.201
19,GGAUUAGCUCUACAGAAGGTT against Olfr1031,1.67
20,CGCAGGACGAUUAUGACGUTT against Pcdhb12,0.753
